Bioassay records as filed in PubChem BioAssay.
PP5 inh: inhibitors of human protein phosphatase 5 (PP5); P53041; purified PP5c, OMFP substrate fluorescence; inhibition, % at 6.7 µM; hit rate 0.18% among 320,000; AID 1987;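 active means inhibition above the campaign's mean inhibition across all tested compounds plus 3 SD, cut at about 9.5% in these data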
Target sequence (P53041 whole entry, looked up): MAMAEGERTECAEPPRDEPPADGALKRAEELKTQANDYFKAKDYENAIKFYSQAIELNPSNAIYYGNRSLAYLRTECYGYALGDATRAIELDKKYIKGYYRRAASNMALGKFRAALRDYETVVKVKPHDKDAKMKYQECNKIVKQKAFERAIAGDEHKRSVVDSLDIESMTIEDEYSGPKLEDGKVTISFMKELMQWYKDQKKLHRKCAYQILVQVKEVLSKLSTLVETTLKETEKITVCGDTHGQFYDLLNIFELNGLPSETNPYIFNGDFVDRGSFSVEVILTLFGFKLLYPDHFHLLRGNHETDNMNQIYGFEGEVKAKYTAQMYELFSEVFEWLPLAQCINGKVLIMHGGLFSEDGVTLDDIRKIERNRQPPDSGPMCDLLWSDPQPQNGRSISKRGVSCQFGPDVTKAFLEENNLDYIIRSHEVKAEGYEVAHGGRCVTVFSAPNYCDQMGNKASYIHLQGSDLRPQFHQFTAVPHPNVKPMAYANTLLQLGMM
PAFAH1B2 inh: blocks human PAF acetylhydrolase 1b catalytic subunit 2; P68402; recombinant PAFAH1B2, FP-rhodamine activity probe, fluorescence polarization; inhibition, % at 3.39 µM; hit rate 1.2% among 340,000; AID 492953;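 active means inhibition above the mean of all tested compounds plus 3 SD, cut at about 24% in these data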
PAFAH2 FP inh: PAFAH2 (human) inhibition. Q99487. recombinant PAFAH2, FP-rhodamine activity probe, fluorescence polarization. inhibition, % at 3.39 µM. hit rate 0.99% among 340,000. AID 492956;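 active means inhibition above the mean over all tested compounds plus 3 SD, cut at about 30% in these data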;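 further: inhibitors block probe labeling of enzyme so polarization drops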
pPAFAH inh: inhibitors of human plasma PAF acetylhydrolase (pPAFAH) | Q13093 | recombinant pPAFAH, FP-rhodamine probe fluorescence polarization | inhibition, % at 3.39 µM | hit rate 1.5% among 330,000 | AID 463082;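 active means inhibition above the mean inhibition across the screen plus 3 SD, cut at about 25% in these data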;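 further: inhibitors block binding of the rhodamine activity-based probe so polarization drops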
PAFAH1B3 inh: inhibitors of human PAFAH1B3; hit rate 0.28% among 340,000; recombinant PAFAH1B3, FP-rhodamine probe, fluorescence polarization; inhibition, % at 3.39 µM; Q15102;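 active means inhibition above the screen-wide average of all tested compounds plus 3 SD, cut at about 25% in these data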
PP1 inh: counter-screen for PP5 inhibitors: inhibitors of human PP1-alpha | hit rate 0.9% among 320,000 | purified PP1alpha, OMFP fluorescence | P62136 | inhibition, % at 6.7 µM;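 active means inhibition above the mean inhibition of all tested compounds plus 3 SD, computed separately for each screening campaign, cut at about 15% in these data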
Large screens that a line does not name were inactive. A selection: hits, their analogues and other compounds. The true share with any hit is near 3.4%.

COC1=C/C(=C/c2c(N)n3cc(C)sc3nc2=O)C=CC1=O	none
Oc1c(I)cc(I)c2cccnc12	pPAFAH inh 33
CCN(CC)c1ccc(/C=C2/C(=O)N(c3ccc([N+](=O)[O-])cc3)N=C2N2CCOCC2)cc1	none (no result: PAFAH1B2 inh, PAFAH2 FP inh, PAFAH1B3 inh)
Cc1ccccc1OCCn1cc(C(=O)O)c2ccccc21	PAFAH1B2 inh 24.4
CCCCc1nnc(NC(=O)c2ccc3[nH]c(=O)c(=O)[nH]c3c2)s1	none
CCN(C(=O)CSc1ccc2c(c1)OCCO2)C1CCS(=O)(=O)C1 (configuration not stated)	none
COc1ccccc1NC(=O)c1cc([N+](=O)[O-])ccc1N1CCOCC1	none
O=C1CCN(S(=O)(=O)c2ccc(Cl)cc2)CC1	PAFAH1B2 inh 24.8
CCCCN1C(=O)C(=O)N(CC(=O)Nc2sc(CC)cc2C(=O)OCC)C1=O	pPAFAH inh 33
N#Cc1nc(COc2ccc(Br)cc2)oc1NCCCn1ccnc1	PAFAH1B2 inh 24.9
COc1ccc(C(=O)NNC2CC(=O)N(Cc3ccc(Cl)cc3)C2=O)cc1OC (configuration not stated)	pPAFAH inh 33
CCCCOc1ccc(CNC(=O)NS(=O)(=O)c2ccc(OCC)cc2)cc1	none
O=C(COC(=O)CNC(=O)c1ccc(Cl)cc1Cl)Nc1ccc(N2CCOCC2)cc1	none
NS(=O)(=O)c1ccc(NC(=O)COC(=O)CCC2CCCC2)cc1	none
COc1ccc(/C=C2\C(=N)N3N=C(CC(=O)N4CCOCC4)SC3=NC2=O)cc1	none
Cc1ccc(NC(=O)CSc2n[nH]c(-c3ccncc3)n2)cc1C	pPAFAH inh 29
Cc1ccc(S(=O)(=O)NC(C)CCc2ccccc2)cc1 (configuration not stated)	PAFAH1B2 inh 36
C(=N\n1cnnc1)/c1cccc(OCCOc2ccccc2)c1	PAFAH1B2 inh 28
NC(=S)n1[nH]c(-c2ccc([N+](=O)[O-])cc2)c(N=Nc2ccc(Cl)cc2)c1=O	PAFAH2 FP inh 40.6 (no result: PP5 inh, pPAFAH inh, PP1 inh)
CC12CC(O)C3C(CCC4=CC(=O)CCC43C)C1CCC2=CCO (configuration not stated)	none (no result: PP5 inh, pPAFAH inh, PP1 inh)
CCc1nn2c(N3CCOCC3)cc(C)nc2c1-c1ccccc1	none
NC(=O)c1ccc(C(F)(F)F)n(Cc2ccc(F)c(F)c2)c1=O	none
CN(c1cccc(NC(=O)CSc2ccc(Cl)cc2)c1)S(C)(=O)=O	PAFAH1B2 inh 49, pPAFAH inh 29
Cc1cc(-c2ccc(N=Nc3c(S(=O)(=O)O)cc4cc(S(=O)(=O)O)cc(N)c4c3O)c(C)c2)ccc1N=Nc1c(S(=O)(=O)O)cc2cc(S(=O)(=O)O)cc(N)c2c1O	PP5 inh 18, pPAFAH inh 53, PP1 inh 76 (no result: PAFAH1B2 inh, PAFAH2 FP inh, PAFAH1B3 inh)
OCCOCCN1CCN(C2=Nc3ccccc3Sc3ccccc32)CC1	none
O=C(COC(=O)c1ccc(O)cc1O)Nc1ccc(Cl)cn1	none
Cc1ccc(C(=O)N/C(=C\c2ccc([N+](=O)[O-])cc2)C(=O)NCCc2ccccc2)cc1	PP1 inh 16.6
CCC(C)c1ccccc1N1CC(C(=O)NCCCn2nc(C)cc2C)CC1=O (configuration not stated)	none
O=C(OCc1ccccc1Cl)c1cccnc1Cl	none
CCCn1c(SCC(=O)Nc2ccccc2C(=O)NC2CC2)n[nH]c1=O	none
CCN(CC)CC(=O)Nc1ccc(-c2ccc(NC(=O)CN(CC)CC)c(OC)c2)cc1OC	none
CCOC(=O)c1ccc(N2C(=O)[C@@H](c3ccccc3)[C@H]2c2ccccc2)cc1	none
Oc1ccc(-c2nc3ccc4ccccc4c3c3c2CCC3)cc1O	pPAFAH inh 33
Oc1ccc(CN2CCc3ccccc3C2)c2cccnc12	PP1 inh 15.2
O=C(COC(=O)c1cccs1)c1ccccc1	PAFAH2 FP inh 33.9
O=C(O)CCc1ccc(-c2cccs2)n1CCc1ccccc1	pPAFAH inh 34
Cc1c(/C=N\NC(=O)C2COc3ccc(C(C)(C)C)cc3O2)c2ccccc2n1C (configuration not stated)	pPAFAH inh 27
COc1ccc(C(=O)NCC(=O)OCCOc2ccc(Cl)cc2)cc1OC	none (no result: PP5 inh, PP1 inh)
O=c1cc(-c2ccccc2)nc2cc(-c3ccco3)[nH]n12	pPAFAH inh 27
Cc1cc(C(=O)NCC(=O)O)c(C)o1	none
